Molecules are shown by their SMILES. This is part of a sample that, as a whole, favours compounds with a hit. Of some 83,000 tested, about 20% had one in any assay.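 Plates (96-well) were seeded with cells, treated with compound at one concentration, and incubated for 48 hours before percent growth was determined.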 A number with no mark means an inactive call. Calls of active or inactive are those of the source. Rule for the calls: active = growth percent below 10; inactive = the rest.

The assay deals with MDA-MB-468 breast. Description: NCI-60 one-dose screen, 48 h (100 = growth as untreated, 0 = no growth, -100 = all killed). Particulars: 10 µM unless noted.
`CC1OC(C(=O)N2CCN(CCO)CC2)CC1COC1CCCCC1` (stereo not given): the growth was 94.6% [50 µM].

Take `Cc1[nH]c(-c2nc3ccccc3[nH]2)c(C)c1C(=O)N1CCOCC1`: the growth was 91.6%. To `CCCCCCN1CSC(=S)N(CCCCCC)C1` belongs 89%.

Take `CCc1ccccc1-n1c(-c2ccc(Cl)cc2)cc(-c2ccc(OC)cc2)c(C#N)c1=O`: the growth was 104%.

Take `COC(=O)[C@]12CC[C@@H](C)[C@H](C)[C@@H]1C1=CC[C@@H]3[C@@]4(C)C(C=O)=C[C@@](C)(COS(C)(=O)=O)C4[C@H](O)C[C@@]3(C)[C@]1(C)CC2` (stereo not given in full): the growth is -64.7% (active). To `O=C1c2cc3c(cc2-c2c1c1ccc(F)cc1c(=O)n2CCCN1CCOCC1)OCO3` belongs 18.5%.

Turning to `Cc1ccc(C)c(C(O)(c2cc(C)ccc2C)C2(O)CCCCC2)c1`, the growth was 90.5%.

Regarding `COC12C=C/C(=C(/C(=O)OCc3ccccn3)C(=O)CCCCCCCCC3(OC)C=C/C(=C(/C(=O)OCc4ccccn4)C(=O)CCCCCCCC1)O3)O2`, the growth was -32.5% (active). As for `O=C1/C(=C/c2ccc(Cl)cc2)CN(C(=O)C(Cl)Cl)C/C1=C\c1ccc(Cl)cc1`, the growth was -59.7% (active). To `CCCC(=O)NC(c1cccnc1)c1cc(C(C)=O)c2cccnc2c1O` (stereo not given) belongs 15.8%; to `COc1cc(C)c(C2C(C#N)=C(N)Oc3n[nH]c(-c4cccs4)c32)cc1C(C)C` (stereo not given), 101%; to `CC(C)C(C)(C)c1ccc(O)cc1`, 91.1%. To `S=c1[nH]c(=S)c2c(-c3ccccc3)c(-c3ccccc3)oc2[nH]1` belongs 96.7%.

Take `COc1ccc2c(c1)c(-c1nc(-c3c[nH]c4ncccc34)cs1)cn2CCO`: the growth was 1.57% (active). Take `Oc1c(CN2CCCC2)cc(COCc2ccccc2)c2cccnc12`: the growth was -15.4% (active).

As to `O=C1/C=C/[C@@H](O)[C@@H]2C[C@@H](O)C[C@H]2/C=C/CCC[C@H](CCc2ccccc2)O1`, the growth was -43.7% (active). To `N=C(c1ccccc1)N(Cc1ccccc1)Cc1ccccc1` belongs 98.2%; to `Fc1[nH]nc2ccc([C@@H]3Nc4ccc5[nH]ncc5c4[C@H]4C5CCC(C5)[C@@H]34)cc12` (stereo not given in full), 16%. Regarding `CCC/C(=N\NC(N)=O)C(OC)OC`, the growth is 103%. As for `CCOC(=O)C/C(=N\Nc1cc(=O)[nH]c2ccc(C)cc12)C(=O)OCC`, the growth is 91.1%. The value for `CCOC(=O)C1C(C(=O)OCC)C2C(=O)C3C(C(=O)OCC)C(C(=O)OCC)C3C(=O)C12` (stereo not given) was 98.5%; that for `COC(=O)C(C)NC1=C(Cl)C(=O)C(NC(C)C(=O)OC)=C(Cl)C1=O` (stereo not given) was 63.6%; that for `COc1ccc(CC2c3cc(OC)c(OC)cc3CC[N+]2(C)CCC(=O)OCCCCCOC(=O)CC[N+]2(C)CCc3cc(OC)c(OC)cc3C2Cc2ccc(OC)c(OC)c2)cc1OC` (stereo not given) was 88.3%. Take `C=C(C)C1CCC(=C)C2CCC3(C)OC12/C=C(/COC(C)=O)CCC3O` (stereo not given): the growth is 115%.

As for `CC1=CN2C(=NC3=C(CCCC/C3=C\c3ccccc3)C2c2ccccc2)S1` (stereo not given), the growth was 116%. To `CN(C)Cc1cc(C(C)(C)CC(C)(C)C)ccc1O` belongs 100%; to `CCCCCCCCCCCC(=O)NC(C)(C)C(=O)N1CCCC1C(=O)NC(C)(C)C(=O)NC(C)(C)C(=O)N1CCCC1C(=O)NC(C)(C)C(=O)NC(C)(C)C(=O)N1CCCC1C(=O)NC(C)C(=O)NCCC(=O)NC(C)C(=O)NC(C)(C)C(=O)NC(C)(C)C(=O)NC(C)(C)C(=O)NCCC(=O)NC(C)(C)C(=O)NC(C)(C)C(=O)NC(C)(C)C(=O)NC(C)C(=O)NCCC(=O)O` (stereo not given), -88.5% (active); to `CCCCCCC/C=C/[C@H]1O[C@]2(O)C(=O)C=C3C[C@@H](O[C@@H]4O[C@H](CO)[C@@H](O)C(O)[C@@H]4O)C[C@@H]3[C@H]2C=C1C` (stereo not given in full), -3.04% (active). In the case of `Cc1noc(C)c1CSc1ccccc1C(=O)N1CCN(c2cccc(C(F)(F)F)c2)CC1`, the growth is 38.1%. In the case of `CCN(CC)CCCCCCNc1cccc2cc(Br)cnc12`, the growth is 77%.

Turning to `Cc1cc(C)n(Nc2nc3ccccc3[nH]c2=O)c(=O)c1C#N`, the growth is 90.8%. Regarding `O=c1c2ccccc2cc2n1CCN=C2c1ccccc1`, the growth was 98.4%. In the case of `NC(N)=Nc1ccc(Oc2cccc(Nc3ccc(Cl)c(C(F)(F)F)c3)c2)cn1`, the growth was -84.4% (active).

On to `CNC(=O)c1c(NC(=O)c2cccc(C(F)(F)F)c2F)sc2c1CCC(=O)C2`, for which the growth is 0.936% (active). For `O=Nc1c2cccnc2n2nnc3ccc(Cl)cc3c12`, the growth was -69.4% (active). With `COc1cc(NC(N)=NCCC(C)(C)c2ccc(C(F)(F)F)cc2)ncc1C#N`, the growth is -39.1% (active). The value for `O=C1c2ccccc2C(=O)c2sc(Nc3ccc(Cl)cc3)nc21` was 28.6%; that for `CCN=Cc1c(O)c(O)c(C(C)C)c2cc(C)c(-c3c(C)cc4c(C(C)C)c(O)c(O)c(C=NCC)c4c3O)c(O)c12` was 55.7%; that for `COc1cc(N)c2ncccc2c1SC` was 107%.

As for `S=C(Nc1ccc(Cl)cc1)c1ccccn1`, the growth was 98.9%.

(Values after PubChem BioAssay (NCI).)
